Results as given in PubChem BioAssay (Tox21).
Inconclusive results are not listed. Active and inactive are the calls of the source. Unless noted, calls follow the shape of the dose curve; as a rule, active = well fitted curve in the direction sought with a large enough effect in the repeat runs; inconclusive = weak or mixed curves; inactive = no such curve, though single readings can be large; an effect the other way counts as inactive or inconclusive.

What was measured:
[1] = qHTS assay to identify small molecule antagonists of the vitamin D receptor (VDR) signaling pathway - cell viability counter screen (AID 743225); also: % is scaled to controls: 0 for no effect and ±100 for the full control effect; nearly all actives have a fitted effect of over 50% in size
Method in brief: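 Cytotoxicity counter screen read by CellTiter-Glo luminescence (30 min, room temperature) in the same wells as the VDR-bla antagonist readout. HEK 293T VDR-UAS-bla cells had 16 h at 37C with compound and 3 nM (final) 1-alpha,25-dihydroxyvitamin D3, then 2 h with FRET substrate.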

[2] = qHTS assay to identify small molecule agonists of the NFkB signaling pathway (AID 1159509; active = well fitted curve in the direction sought with a large enough effect in the signal ratio in the repeat runs, not every such curve was filed as active; the % refers to the signal ratio; also: series mostly up to about 61 µM; % is scaled to controls: 0 for no effect and ±100 for the full control effect)
Method in brief: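 Pathway activation was measured in ME-180 cells stably expressing beta-lactamase under NF-kB response element control. Substrate cleavage was read as the 460/530 nm emission shift after 5 hr compound incubation.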

[3] = qHTS assay to identify small molecule agonists of the NFkB signaling pathway - cell viability counter screen (AID 1159515; calls by dose curve; also: series mostly up to about 61 µM; % is scaled to controls: 0 for no effect and ±100 for the full control effect; nearly all actives have a fitted effect of over 55% in size)
Method in brief: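 Read by CellTiter-Glo luminescence (30 min, room temperature) in the wells also used for the beta-lactamase FRET read. ME-180 NFkB-bla cells at 2,000 per well were plated overnight, then exposed to compound for 5 hr at 37 C.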

[4] = qHTS assay to identify small molecule agonists of the endoplasmic reticulum stress response signaling pathway (AID 1159516; active = well fitted activation curve with a large enough effect in the signal ratio in the repeat runs, not every such curve was filed as active; the % refers to the signal ratio; also: % is scaled to controls: 0 for no effect and ±100 for the full control effect)
Method in brief: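 Ratiometric FRET readout (405 nm excitation; 460 and 530 nm emission) of a beta-lactamase gene driven by the ER stress response element, after 2 hr substrate loading. HeLa ESRE-bla cells were seeded overnight and treated with compounds for only 5 hr at 37 C.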

[5] = qHTS assay to identify small molecule antagonists of the retinoid-related orphan receptor gamma (ROR-gamma) signaling pathway - cell viability counter screen (AID 1159520); also: % is scaled to controls: 0 for no effect and ±100 for the full control effect; nearly all actives have a fitted effect of over 50% in size
Method in brief: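 Cytotoxicity was read from cellular ATP (CellTiter-Glo luminescence) after 16 hr at 37 C with 1 uM doxycycline induction. The inducer was added 2 hr after compound transfer to Tet-on ROR gamma CHO cells.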

[6] = target: Nuclear receptor ROR-gamma (Homo sapiens) (UniProt P51449); assay: qHTS assay to identify small molecule antagonists of the retinoid-related orphan receptor gamma (ROR-gamma) signaling pathway (AID 1159521; also: top concentration of the series differs between compounds; % is scaled to controls: 0 for no effect and ±100 for the full control effect; nearly all actives have a fitted effect of over 50% in size)
Method in brief: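 Antagonist read-out: drop in luminescence (ONE-Glo) from an RORE-LUC reporter in CHO cells with doxycycline-inducible ROR-gamma; 2 hr compound pretreatment, 1 uM doxycycline, 16 hr incubation at 37 C.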

[7] = qHTS assay to identify small molecule agonists of the AP-1 signaling pathway - cell viability counter screen (AID 1159525; calls by dose curve; also: nearly all actives have a fitted effect of over 55% in size)
Method in brief: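 Intracellular ATP by Cell Titer Glo luminescence (30 min, RT) in the same ME-180 AP-1-bla wells after the 5 h compound exposure at 37 °C. Normalised to tetra n-octyl ammonium bromide and DMSO controls.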

[8] = qHTS assay to identify small molecule agonists of the AP-1 signaling pathway (AID 1159526; calls by dose curve; also: % is scaled to controls: 0 for no effect and ±100 for the full control effect)
[9] = target: Retinoic acid receptor RXR-alpha (Homo sapiens) (UniProt P19793); assay: qHTS assay to identify small molecule agonists of the RXR signaling pathway (AID 1159527; calls by dose curve; also: % is scaled to controls: 0 for no effect and ±100 for the full control effect; nearly all actives have a fitted effect of over 35% in size)
Method in brief: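 Agonist-mode beta-lactamase reporter assay: HEK 293T RXR-alpha-UAS-bla cells treated 16 hr at 37 C with compounds, 9-cis retinoic acid as positive control. LiveBLAzer FRET substrate, 405 nm excitation, 460/530 nm emission.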

[10] = qHTS assay to identify small molecule agonists of the RXR signaling pathway - cell viability counter screen (AID 1159529); also: series mostly up to about 77 µM; % is scaled to controls: 0 for no effect and ±100 for the full control effect; nearly all actives have a fitted effect of over 50% in size
Method in brief: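 CellTiter-Glo luminescence gave viability in the wells also read for beta-lactamase. Cells (RXR-alpha-UAS-bla HEK 293T, 2% charcoal-stripped FBS medium) had 5 hr plating, then 16 hr compound exposure at 37 C; tetraoctyl ammonium bromide served as positive control.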

[11] = qHTS assay to identify small molecule antagonists of the retinoid acid receptor (RAR) signaling pathway - cell viability counter screen (AID 1159551); also: % is scaled to controls: 0 for no effect and ±100 for the full control effect; nearly all actives have a fitted effect of over 35% in size
Method in brief: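 Cytotoxicity counter screen: ATP content quantified by CellTiter-Glo luminescence in C3RL4 cells treated 6 hr at 37 C with compound and retinol (1 uM final). Cells plated at 1,000/well and cultured overnight before dosing.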

[12] = qHTS assay to identify small molecule antagonists of the retinoic acid receptor (RAR) signaling pathway (AID 1159552)
Method in brief: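 Luminescent RARE reporter read-out in C3RL4 cells: 6 hr co-treatment at 37 C of test compounds with retinol at 1 uM final. Cells plated overnight beforehand; luciferase reagent incubated 30 min at room temperature before reading.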

[13] = qHTS assay to identify small molecule agonists of the retinoic acid receptor (RAR) signaling pathway (AID 1159553); also: % is scaled to controls: 0 for no effect and ±100 for the full control effect
Method in brief: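 Luminescence was measured 30 min after luciferase reagent addition at room temperature. Before that, C3RL4 reporter cells (1,000 per well, plated overnight) were treated with compound for 6 hr at 37 C and 5% CO2.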

[14] = qHTS assay to identify small molecule antagonists of the estrogen related receptor (ERR) signaling pathway from Tox21 library - cell viability counter screen (AID 1224834); also: % is scaled to controls: 0 for no effect and ±100 for the full control effect; nearly all actives have a fitted effect of over 30% in size
Method in brief: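 CellTiter-Fluor fluorescence, read after 30 min at 37 C, measures viability of ERR cells. Cells plated at 2,000/well and incubated 6 h before pin-tool compound addition, then exposed 17.5 hours at 37 C.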

[15] = target: Luciferin 4-monooxygenase (Photinus pyralis) (UniProt P08659); assay: qHTS assay to identify small molecule inhibitors of firefly luciferase (AID 1224835); also: series mostly up to about 120 µM; % is scaled to controls: 0 for no effect and ±100 for the full control effect; nearly all actives have a fitted effect of over 25% in size
Method in brief: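 Inhibition of purified Photinus luciferase is measured by luminescence. Substrate levels (D-luciferin, ATP) sit at their KM values. Each compound is tested in a concentration series.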

[16] = qHTS assay to identify small molecule agonists of the constitutive androstane receptor (CAR) signaling pathway - cell viability counter screen (AID 1224836); also: series mostly up to about 92 µM; % is scaled to controls: 0 for no effect and ±100 for the full control effect; nearly all actives have a fitted effect of over 45% in size
Method in brief: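 Cell viability multiplexed with the CAR agonist screen: CellTiter-Fluor fluorescence after 23 hr at 37 C. HepG2-CYP2B6-hCAR cells got compounds at 15 concentrations with PK11195 at 0.75 uM final.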

[17] = qHTS assay to identify small molecule antagonists of the constitutive androstane receptor (CAR) signaling pathway - cell viability counter screen (AID 1224837); also: series mostly up to about 92 µM; % is scaled to controls: 0 for no effect and ±100 for the full control effect; nearly all actives have a fitted effect of over 45% in size
Method in brief: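 Cytotoxicity counter-screen: CellTiter-Fluor fluorescence after 23 h compound exposure (15-point qHTS) in double-stable HepG2-CYP2B6-hCAR cells, with 50 nM CITCO added.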

[18] = target: Nuclear receptor subfamily 1 group I member 3 (Homo sapiens) (UniProt Q14994); assay: qHTS assay to identify small molecule antagonists of the constitutive androstane receptor (CAR) signaling pathway (AID 1224838);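 also: HepG2 cells stably expressing hCAR with CYP2B6 luciferase reporter stimulated by CITCO; % is scaled to controls: 0 for no effect and ±100 for the full control effect; nearly all actives have a fitted effect of over 40% in size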
Method in brief: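 Antagonism measured as luciferase signal (ONE-Glo, 30 min, room temperature) in CAR-stimulated cells: HepG2-CYP2B6-hCAR double-stable line exposed 24 hr at 37 C to compound in a 15-point series plus 50 nM CITCO.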

[19] = target: Nuclear receptor subfamily 1 group I member 3 (Homo sapiens) (UniProt Q14994); assay: qHTS assay to identify small molecule agonists of the constitutive androstane receptor (CAR) signaling pathway (AID 1224839);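 also: HepG2 cells stably carrying human CAR and a CYP2B6 luciferase reporter; series mostly up to about 92 µM; % is scaled to controls: 0 for no effect and ±100 for the full control effect; nearly all actives have a fitted effect of over 15% in size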
Method in brief: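 Luminescent ONE-Glo read-out after 24 hr, 37 C exposure of double-stable HepG2-CYP2B6-hCAR reporter cells to a 15-point compound series, in the presence of 0.75 uM PK11195 (final).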

Chain of Nuclear receptor subfamily 1 group I member 3 (Homo sapiens) (Q14994 whole entry, looked up): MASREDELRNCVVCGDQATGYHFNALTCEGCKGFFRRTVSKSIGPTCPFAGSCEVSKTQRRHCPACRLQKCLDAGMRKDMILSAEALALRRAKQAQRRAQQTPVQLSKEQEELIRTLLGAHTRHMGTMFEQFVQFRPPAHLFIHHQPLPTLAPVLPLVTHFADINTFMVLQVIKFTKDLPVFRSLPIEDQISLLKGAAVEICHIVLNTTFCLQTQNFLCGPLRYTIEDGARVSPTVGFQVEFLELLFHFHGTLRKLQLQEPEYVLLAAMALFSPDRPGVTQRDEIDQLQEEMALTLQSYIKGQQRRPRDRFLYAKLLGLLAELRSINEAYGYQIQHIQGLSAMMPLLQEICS
Chain of Luciferin 4-monooxygenase (Photinus pyralis) (P08659 whole entry, looked up): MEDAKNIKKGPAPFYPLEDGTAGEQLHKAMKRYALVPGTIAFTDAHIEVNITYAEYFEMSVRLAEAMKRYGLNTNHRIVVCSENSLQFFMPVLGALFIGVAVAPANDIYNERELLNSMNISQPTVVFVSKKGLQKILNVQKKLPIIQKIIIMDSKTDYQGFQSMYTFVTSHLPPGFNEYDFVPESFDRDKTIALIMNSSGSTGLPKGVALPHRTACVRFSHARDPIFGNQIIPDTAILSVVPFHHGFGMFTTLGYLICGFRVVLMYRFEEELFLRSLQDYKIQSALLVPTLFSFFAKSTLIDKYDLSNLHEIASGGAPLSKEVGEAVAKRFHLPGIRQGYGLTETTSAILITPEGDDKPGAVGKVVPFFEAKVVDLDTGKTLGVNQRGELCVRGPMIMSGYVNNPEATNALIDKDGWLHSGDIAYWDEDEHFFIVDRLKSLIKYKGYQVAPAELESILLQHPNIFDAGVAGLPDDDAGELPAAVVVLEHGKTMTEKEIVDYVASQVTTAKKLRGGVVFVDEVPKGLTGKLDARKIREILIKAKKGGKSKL
Chain of Retinoic acid receptor RXR-alpha (Homo sapiens) (P19793 whole entry, looked up): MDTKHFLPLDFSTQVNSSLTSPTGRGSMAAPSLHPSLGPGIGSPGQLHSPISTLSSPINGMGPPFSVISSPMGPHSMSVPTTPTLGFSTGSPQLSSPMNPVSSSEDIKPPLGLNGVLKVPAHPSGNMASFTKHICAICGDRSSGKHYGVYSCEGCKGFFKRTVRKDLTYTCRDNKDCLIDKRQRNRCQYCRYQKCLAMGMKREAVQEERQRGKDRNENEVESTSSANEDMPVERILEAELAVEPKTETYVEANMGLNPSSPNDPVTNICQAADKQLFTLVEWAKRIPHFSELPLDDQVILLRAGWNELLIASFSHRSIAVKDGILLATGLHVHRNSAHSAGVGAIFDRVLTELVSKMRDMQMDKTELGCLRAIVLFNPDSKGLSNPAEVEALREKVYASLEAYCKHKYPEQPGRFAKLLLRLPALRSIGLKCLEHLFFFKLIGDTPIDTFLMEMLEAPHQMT

Cc1c(C(=O)c2c[nH]n(C)c2=O)ccc(S(C)(=O)=O)c1C1=NOCC1
inactive: outcome [1] | outcome [2] | outcome [3] | outcome [4] | outcome [5] | outcome [6] | outcome [7] | outcome [8] | Potency [9] | outcome [10] | outcome [11] | outcome [12] | Potency [13] | outcome [14] | Potency [15] | outcome [16] | outcome [17] | Potency [18] | Potency [19]

O=C1OCCO1
inactive: outcome [2] | outcome [3] | outcome [4] | outcome [5] | outcome [6] | outcome [8] | Potency [9] | outcome [10] | outcome [11] | outcome [12] | Potency [13] | outcome [14] | Potency [15] | outcome [16] | outcome [17] | Potency [18] | Potency [19]

CC1(C)CC(OC(=O)CCCCCCCCC(=O)OC2CC(C)(C)NC(C)(C)C2)CC(C)(C)N1
inactive: outcome [1] | outcome [2] | outcome [3] | outcome [4] | activity, negative = cytotoxicity [5] 1.22% [at 19 µM] | activity change, negative = inhibition [6] 5.06% [at 19 µM] | viability change, negative = cytotoxic [7] -4.65% [at 15.8 µM] | activation [8] 13.3% [at 15.8 µM] | activation [9] -1.61% [at 15.8 µM] | activity change, negative = cytotoxicity [10] -17.6% [at 15.8 µM] | activity change, negative = cytotoxicity [11] -0.597% [at 19 µM] | activity, negative = inhibition [12] 10.8% [at 19 µM] | Potency [13] | viability change, negative = cytotoxic [14] -0.749% [at 19 µM] | activity change, negative = inhibition [15] 0.839% [at 23.6 µM] | viability change, negative = cytotoxic [16] -0.169% [at 19 µM] | activity change, negative = cytotoxicity [17] -3.96% [at 19 µM] | activity, negative = inhibition [18] 7.36% [at 19 µM] | activation [19] -1.81% [at 19 µM]

O=C(O)CONC(=O)c1ccccc1
inactive: outcome [1] | outcome [2] | outcome [3] | outcome [4] | outcome [5] | outcome [6] | outcome [7] | outcome [8] | Potency [9] | outcome [10] | outcome [11] | outcome [12] | Potency [13] | outcome [14] | Potency [15] | outcome [16] | outcome [17] | Potency [18] | Potency [19]

C=CCSSCCC
inactive: outcome [1] | outcome [2] | outcome [3] | outcome [4] | outcome [5] | outcome [6] | outcome [7] | outcome [8] | Potency [9] | outcome [10] | outcome [11] | outcome [12] | Potency [13] | outcome [14] | Potency [15] | outcome [16] | outcome [17] | Potency [18] | Potency [19]

N#Cc1ccccc1O
inactive: outcome [2] | outcome [3] | outcome [4] | outcome [5] | outcome [6] | outcome [7] | outcome [8] | Potency [9] | outcome [10] | outcome [11] | outcome [12] | Potency [13] | outcome [14] | Potency [15] | outcome [17] | Potency [18]
